# Screening results: PubChem BioAssay, National Center for Advancing Translational Sciences (NCATS)
# Six1-Eya2 inh: inhibitors of human Six1/Eya2 interaction; Q15475+O00167; hit rate 0.56% among 360,000; activity change, % (test concentration not listed); AlphaScreen GST-Six1/His-Eya2 binding, biochemical; stronger effect = lower value; in the data active means activity change below about -65%; inconclusive means mostly about -30% to -63%; further: on the % scale 0 is the no-effect control and ±100 the full control effect
#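 Compounds are tested against tagged Six1 and Eya2 proteins bridged by glutathione donor and nickel acceptor beads; after a one-hour incubation at 37 °C without light, AlphaScreen emission is recorded.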
# CtBP-E1A inh: CtBP/E1A binding inhibition | AID 651724 | hit rate 0.49% among 340,000 | AlphaScreen GST-E1A/His-CtBP binding, 1536-well; stronger effect = lower value | activity change, % (test concentration not listed); in the data active means activity change below about -65%; inconclusive means mostly about -30% to -63%; further: on the % scale 0 is the no-effect control and ±100 the full control effect
#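 In 5 uL wells, 23 nL compound meets equimolar GST-E1A and His-CtBP (5X stock 125 nM each) for 2 h, 37 °C. Beads (5X, 50 ug/mL) then 1 h, 37 °C, dark.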
# HP1b chromo inh: inhibitors of HP1-beta chromodomain binding to methylated histone tails. AlphaScreen HP1-beta / biotin-H3K9me3 peptide binding. Potency, µM (top dose mostly 114 µM), for inactives: at the highest dose activity change, negative = inhibition, actives largely listed as inhibitors. AID 540317. hit rate 0.56% among 390,000. P83916; further: potency means the concentration at half of the fitted maximal effect; nearly all actives have a fitted effect of over 70% in size
# Target sequence (P83916 whole entry, looked up): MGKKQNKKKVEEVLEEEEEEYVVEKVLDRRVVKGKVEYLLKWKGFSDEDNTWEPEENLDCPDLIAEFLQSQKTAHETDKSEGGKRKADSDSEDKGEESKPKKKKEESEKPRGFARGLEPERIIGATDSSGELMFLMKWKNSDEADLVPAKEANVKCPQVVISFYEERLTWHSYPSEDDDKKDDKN
#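 Compound inhibition of the preformed complex between 50 nM HP1-beta and 50 nM biotinylated H3K9me3 peptide was read by AlphaScreen. Buffer was PBS pH 7.4 with 0.01% Tween-20. Incubations ran 30 min at room temperature, with 10 ug/mL donor/acceptor beads.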
# JMJD2A Tudor inh: JMJD2A Tudor domain (human) inhibition | Potency, µM (titrated, usually from 114 µM), without a hit: at the top dose activity change, negative = inhibition, actives largely listed as inhibitors | hit rate 4.4% among 390,000 | AlphaScreen JMJD2A-Tudor / H3K4me3 peptide binding | O75164; further: potency means the concentration at half of the fitted maximal effect; on the % scale 0 is the no-effect control and ±100 the full control effect; nearly all actives have a fitted effect of over 50% in size
# G9a inh: G9a (human) methyltransferase inhibition. AID 504332. G9a H3K9 monomethylation, AlphaScreen, 2 h. hit rate 8.8% among 350,000. Potency, µM (titrated, usually from 102 µM), inactives show at the highest dose activity, negative = inhibition, hits mostly inhibitors. Q96KQ7; further: potency means the concentration at half of the fitted maximal effect; on the % scale 0 is the no-effect control and ±100 the full control effect; nearly all actives have a fitted effect of over 75% in size
# Target sequence (Q96KQ7 913-1193 limits assumed): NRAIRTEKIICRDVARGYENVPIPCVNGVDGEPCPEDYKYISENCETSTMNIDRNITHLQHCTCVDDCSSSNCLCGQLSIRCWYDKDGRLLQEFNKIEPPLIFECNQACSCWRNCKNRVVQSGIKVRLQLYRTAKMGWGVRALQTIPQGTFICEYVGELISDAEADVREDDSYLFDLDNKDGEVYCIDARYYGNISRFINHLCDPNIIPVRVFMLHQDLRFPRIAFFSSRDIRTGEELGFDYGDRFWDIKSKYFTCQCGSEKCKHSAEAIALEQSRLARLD
#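 Readings reflect AlphaScreen signal from monomethyl-H3K9 antibody detection. HMT at 20 nM; substrate b-H3K9 500 nM; cofactor SAM 20 uM; 2 h RT reaction; compounds tested as titrations in qHTS with 15 min preincubation.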
# BAZ2B inh: blocks human BAZ2B | Q9UIF8 | AlphaScreen BAZ2B-H3K14Ac peptide displacement | Potency, µM (doses to about 114 µM), without a hit: top-dose activity change, negative = inhibition, hits mostly inhibitors | hit rate 4.4% among 360,000; further: potency means the concentration at half of the fitted maximal effect; on the % scale 0 is the no-effect control and ±100 the full control effect; nearly all actives have a fitted effect of over 60% in size
#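 AlphaScreen luminescence quantifies BAZ2B engagement of H3K14Ac peptide; the protein and biotinylated peptide are both at 50 nM final, buffer PBS pH 7.4 with 0.01% Tween-20, all steps at room temperature.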
# Starred values were filed as active, the others as inactive; ? = inconclusive; · = not tested or not shown; ! = repeats disagree; [ ] = another dose, or the depositor's remark. Only some compounds are listed: those with a hit (about 10% of all), similar ones and a draw of the others. Unless noted, the call rests on the fitted dose curve; in most records, active means well fitted inhibition curve with a large enough effect; inconclusive means small, poorly fitted or top-dose-only effect; inactive means no such curve, though single readings can be large or run the other way.
SMILES,Six1-Eya2 inh,CtBP-E1A inh,HP1b chromo inh,JMJD2A Tudor inh,G9a inh,BAZ2B inh
CCc1ccc(NC(=O)C2CCN(S(=O)(=O)c3c(C)noc3/C=C\c3ccc(OC)cc3)CC2)cc1,·,·,28%,-4%,4%[59 µM],·
Cc1nc2ccccc2c(=O)n1NC(=O)c1ccco1,3,6,57%,-6%,-9%[59 µM],-1%
O=C1C(Cl)=C(N2CCOCC2)C(=O)N1c1ccccc1Cl,-6,-1,31%,-3%,-14%[59 µM],34%
CN1CCc2nc(SCCOc3ccccc3)c(C#N)cc2C1,-28,6,31%,-9%,?,3%
O=C1NC2CCCCC2C(=O)N1OS(=O)(=O)c1ccccc1 (configuration not stated),0,0,50µM*,?,·,·
CN(CC(=O)Nc1ccc2c(c1)CCC2)CC(=O)Nc1ccccc1Br,-2,·,21%,14µM*,7%,12%
Cc1[nH]n(-c2ccccc2)c(=O)c1-c1ccc(Cl)cc1,-8,-3,-14%,79µM*,14µM*,-6%
Cc1cc(NC(=O)CN2C(=O)C(C)(C)c3ccccc32)ccc1Br,·,·,20%[57 µM],-22%,8%[59 µM],2%
COc1cc(-c2noc(-c3cc(C)[nH]n3)n2)cc(OC)c1OC,·,·,44%,-6%,-2%[59 µM],-12%
CC(=O)Nc1ccc(-c2csc(NCc3ccco3)n2)cc1,-1,-1,-28%,?,10µM*,-33%
CC(=O)[C@H]1[C@H](C#N)CC2C3CC=C4C[C@@H](O)CCC4(C)C3CCC21C (some centres not stated),·,·,·,·,27%[59 µM],·
Cc1ccc(-n2nnnc2SCC(=O)N2Cc3ccccc3CC2C(=O)O)cc1 (configuration not stated),0,-6,45%,-9%,45µM*,-16%
Cc1ccc(OCC(=O)NCC2(N(C)C)CCCCC2)cc1C,·,·,36%,-7%,-10%[59 µM],-5%
CCCCCNc1nc2c(-c3ccccc3)nnn2c2ccccc12,·,·,37%,-10%,11%[59 µM],-2%
COc1ccc(S(=O)(=O)NCCN2CCOCC2)c(C)c1C,-1,2,71%,-2%,21%[59 µM],3%
Nn1c(SCC(=O)Nc2nccs2)nnc1C1CC1,-2,-6,35%,-1%,40µM*,-22%
COc1ccc(-c2[nH]ncc2C(=O)NCc2ccc(F)cc2)cc1,·,·,18%,-10%,7%[59 µM],-3%
COc1ccc(-c2ccc(C3C(C#N)=C(N)Oc4n[nH]c(C)c43)o2)cc1 (configuration not stated),?,-67*,-27%,?,?,50µM*
CCC(=O)c1ccc(OCC(=O)Nc2cc(S(=O)(=O)N3CCCCC3)ccc2N2CCN(CC)CC2)cc1,?,-27,-9%,-31%,10µM*,-35%
COc1ccc(S(=O)(=O)NCc2cccn2Cc2cc(C)ccc2C)cc1OC,·,·,-12%,-33%,-1%[12.7 µM],?
CS(=O)(=O)C1=C(O)C(=O)N(CCCC(=O)O)C1c1ccccc1F (configuration not stated),4,-21,15%,50µM*,-8%[59 µM],-3%
OCC[C@@H]1C[C@H](O)[C@@H](O)[C@@]2(CCc3ccccc3CO2)O1,0,-8,28%,-10%,45µM*,-6%
O=c1cc(CO)oc(C(Nc2ccccn2)c2cccc(F)c2)c1O (configuration not stated),3,-1,?,20µM*,1.3µM*,-30%
FC(F)(F)C(F)(F)C(F)(F)C(F)(F)C(F)(F)C(F)(F)F,·,·,·,·,10%[12.7 µM],·
C(=N\N1CCN(Cc2cccc3ccccc23)CC1)/c1ccco1,?,?,45µM*,56µM*,40µM*,?
